Consider eight compounds from PubChem BioAssay (NCATS).

A number with no mark means an inactive call. Records with an inconclusive call do not appear. The source made the active and inactive calls. Unless noted, calls follow the shape of the dose curve; as a rule, active = well fitted curve in either direction with a large enough effect (not every such curve was filed as active); inconclusive = small, poorly fitted or top-dose-only effect, or another doubt; inactive = flat fitted curve, though single readings scatter.

Test [1] concerns the target Lysosomal acid glucosylceramidase (Homo sapiens) (UniProt P04062). Kind of test: Glucocerebrosidase-p2 (AID 348; in the data active = potency below about 10 µM; also: potency is read from the fitted curve at half-maximal effect). The note with it: purified GBA, blue fluorogenic substrate, 40 min. Put shortly:
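Compounds titrated from 0.6 nM upwards against 0.2 nM enzyme in pH 5.9 citric acid/KH2PO4, taurocholate, tween-20; blue fluorogenic substrate 80 uM, 40 min room temperature, stopped and read Ex 365/Em 440 for AC50.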

Test [2] in a line: AP1 Signaling Pathway (AID 357).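 Also: ME-180 reporter cells stimulated with EGF at its EC50 level; % is scaled to controls: 0 for no effect and ±100 for the full control effect.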 Conditions: ME-180 AP-1-bla reporter, EGF-induced, beta-lactamase ratio, 5 h; at 7.69 µM (top of the series) unless noted. Put shortly:
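A ratiometric CCF4 readout (405 nm excitation; 460 and 530 nm emission) quantified AP-1-driven beta-lactamase in ME-180 cells after 5 h with compound and EC50 EGF; AC50 values were derived for activators and inhibitors.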

Test [3] concerns the target Cytochrome P450 1A2 (Homo sapiens) (UniProt P05177). Kind of test: p450-cyp1a2 (AID 410; calls by dose curve; also: potency is read from the fitted curve at half-maximal effect). Conditions: recombinant CYP1A2, luciferin-ME demethylation, luminescence; series mostly up to 11.4 µM. Put shortly:
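20nM CYP1A2 with 100uM Luciferin-ME (at Km) in 100mM KPO4; compound preincubated 10 min, NADPH regeneration added, 60 min at room temperature. Luciferin quantified by luminescence after detection reagent; normalized to 57 uM furafylline.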

Test [4] in a line: NFAT Signaling Pathway (AID 444).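 Also: carbachol stimulus at about its EC50 of 1 µM final; % is scaled to controls: 0 for no effect and ±100 for the full control effect.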 The note with it: Jurkat NFAT-bla M1, carbachol, beta-lactamase ratio, 5 h; at 7.69 µM (top of the series) unless noted. Summed up:
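Jurkat cells with NFAT-driven β-lactamase reporter and co-expressed M1 receptor, stimulated with carbachol (final 1 uM, ~EC50), compound titration, 5 h at 37 °C. CCF4 loaded 1 h at RT; 460/530 nm ratio gave %activity and AC50.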

Test [5] in a line: Stat Signaling Pathway (AID 446).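 Also: ME-180 cervical cancer cells given 40 pM IL-6 alongside compound; SIE-controlled beta-lactamase reporter measured as 460/530 nm FRET emission ratio; % is scaled to controls: 0 for no effect and ±100 for the full control effect.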 The note with it: ME-180 SIE beta-lactamase reporter, IL-6 stimulated, 5 h; at 7.69 µM (top of the series) unless noted. Put shortly: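 ME-180 cells carrying a SIE-driven beta-lactamase reporter are stimulated with 40 pM IL-6 for 5 h at 37C in the presence of compound. The 460/530 nm FRET substrate ratio is read after 2.5 h at RT. Data are normalised to 300 pM IL-6 and to 125 nM JAK inhibitor controls.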

In test [6] the target is Glucocorticoid receptor (Homo sapiens) (UniProt P04150). Kind of test: GR-GFP Redistribution (AID 450;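 active = compounds whose dose series gives a full or clear partial fitted curve of increased nuclear translocation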; also: potency is read from the fitted curve at half-maximal effect). Conditions: U2OS GR-GFP nuclear translocation, laser cytometry, 2 h.
Test [7] deals with Mitogen-activated protein kinase 10 (Mus musculus) (UniProt Q61831). Kind of test: JNK3 AlphaScreen Assay (AID 530).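 Also: kinase came from lysate of stimulated human HepG2 cells; signal reports phosphorylation of biotinylated GST-cJun 1-79 at Ser73 with 10 µM ATP; % is scaled to controls: 0 for no effect and ±100 for the full control effect.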 Conditions: JNK3 lysate, c-Jun phosphorylation; series mostly up to 11.4 µM. Put shortly: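 Pre-activated (IL-1β/TNFα) JNK3 in HepG2 lysates phosphorylates biotin-GST-cJun(1-79), 10 uM ATP; anti-phospho-cJun(Ser73) AlphaScreen read at room temperature, pH 7.6 Tris buffer. Compounds pre-incubated 15 min as titrations.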

Test [8] has as its target 3',5'-cyclic-AMP phosphodiesterase 4B (Homo sapiens) (UniProt Q07343). Kind of test: qHTS Assay for Inhibitors of PDE-IV (AID 607; active = well fitted activation curve with a large enough effect in the main read-out, with a control signal flat, not every such curve was filed as active; also: % of control where 0% means no effect). Conditions: HEK293 ACTOne CNG channel cells, membrane potential fluorescence; series mostly up to 22.9 µM. Summed up: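 HEK293 ACTOne cells with CNG channel (1000/well), endogenous PDE4; membrane potential dye, compounds up to 22.9 uM final. Fluorescence Ex 535/Em 590; RO 20-1724 (100 uM final) as reference.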

In test [9] the target is Glucocorticoid receptor (Homo sapiens) (UniProt P04150). Kind of test: GR-EFC Redistribution (AID 451; calls by dose curve; also: potency is read from the fitted curve at half-maximal effect). The note with it: CHO-K1 GR-EFC translocation, beta-gal luminescence, 2 h. Summed up: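 CHO-K1 cells expressing nuclear EA and GR-ED fragments of b-gal; compounds titrated up to 46 uM final, 2 h at 37 C. GR nuclear translocation read as complemented b-gal luminescence after 1 h RT detection.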

The target of test [10] is Cytochrome P450 3A4 (Homo sapiens) (UniProt P08684). Kind of test: qHTS Assay for Activators of Cytochrome P450 3A4 (AID 885; active = well fitted curve in the direction sought with a large enough effect; an effect the other way counts as inactive or inconclusive; also: nearly all actives have a fitted effect of over 65% in size). Conditions: recombinant CYP3A4, Luciferin-PPXE luminescence, 60 min; series mostly up to 11.4 µM. Summed up: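 Human CYP3A4 (20 nM) with Luciferin-PPXE at 25 uM (its KM) in 200 mM KPO4; 10 min compound preincubation, then NADPH regeneration and 60 min reaction at RT. Luciferin read by luminescence; normalized to 57 uM ketoconazole full inhibition.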

The target of test [11] is Cytochrome P450 2D6 (Homo sapiens) (UniProt P10635). Kind of test: qHTS Assay for Inhibitors and Substrates of Cytochrome P450 2D6 (AID 891; active = well fitted curve in the direction sought with a large enough effect; an effect the other way counts as inactive or inconclusive; also: potency is read from the fitted curve at half-maximal effect; nearly all actives have a fitted effect of over 60% in size). Conditions: recombinant CYP2D6, luciferin-ME EGE luminescence; series mostly up to 11.4 µM. Summed up:
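Human CYP2D6 (5 nM) with 30 uM Luciferin-ME EGE (at Km) in 100 mM KPO4, compound preincubated 10 min, then NADPH regeneration system for 60 min at room temperature. Luciferin read by luminescence; normalized to 1.43 uM quinidine.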

Test [12] deals with Cytochrome P450 2C19 (Homo sapiens) (UniProt P33261). Kind of test: qHTS Assay for Inhibitors and Substrates of Cytochrome P450 2C19 (AID 899; active = well fitted curve in the direction sought with a large enough effect; an effect the other way counts as inactive or inconclusive; also: nearly all actives have a fitted effect of over 60% in size; also: potency is read from the fitted curve at half-maximal effect). Conditions: recombinant CYP2C19, luciferin-H EGE luminescence; series mostly up to 11.4 µM. Summed up:
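5 nM human CYP2C19 with 10uM Luciferin-H EGE (at KM) in 50mM KPO4, compound preincubated 10 min at 37C, then NADPH regeneration for 60 min at 37C. Luciferin read by luminescence after detection reagent; normalized to 57uM ketoconazole as full inhibition.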

Test [13] addresses Cytochrome P450 2C9 (Homo sapiens) (UniProt P11712). Kind of test: qHTS Assay for Inhibitors and Substrates of Cytochrome P450 2C9 (AID 883; active = well fitted curve in the direction sought with a large enough effect; an effect the other way counts as inactive or inconclusive; also: % is scaled to controls: 0 for no effect and ±100 for the full control effect; nearly all actives have a fitted effect of over 60% in size). Conditions: recombinant CYP2C9, luciferin-H luminescence, 60 min; series mostly up to 11.4 µM. Put shortly:
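Human CYP2C9 (10nM) with Luciferin-H at 100uM (its KM) in 25mM KPO4; compound preincubated 10 min at 37C, then NADPH regeneration for 60 min at 37C. Luciferin read by luminescence after detection reagent; normalized to 57uM sulphaphenazole as full inhibition.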

Lysosomal acid glucosylceramidase (Homo sapiens), sequence (P04062 whole entry, looked up): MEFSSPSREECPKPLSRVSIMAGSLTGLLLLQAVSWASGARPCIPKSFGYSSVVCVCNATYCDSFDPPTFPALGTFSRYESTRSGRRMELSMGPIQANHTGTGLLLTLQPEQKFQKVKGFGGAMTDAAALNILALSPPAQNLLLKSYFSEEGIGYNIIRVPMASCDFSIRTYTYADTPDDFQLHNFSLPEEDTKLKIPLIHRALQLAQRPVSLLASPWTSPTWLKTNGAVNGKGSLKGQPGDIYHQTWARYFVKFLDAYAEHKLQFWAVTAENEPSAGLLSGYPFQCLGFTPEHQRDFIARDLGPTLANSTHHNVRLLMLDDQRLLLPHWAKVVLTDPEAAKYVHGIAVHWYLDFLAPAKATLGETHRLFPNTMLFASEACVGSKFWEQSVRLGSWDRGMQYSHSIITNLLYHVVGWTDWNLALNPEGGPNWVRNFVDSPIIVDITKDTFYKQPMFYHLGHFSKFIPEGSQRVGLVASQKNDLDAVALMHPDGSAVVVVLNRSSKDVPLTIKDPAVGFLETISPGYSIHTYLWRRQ
3',5'-cyclic-AMP phosphodiesterase 4B (Homo sapiens), sequence (Q07343 whole entry, looked up): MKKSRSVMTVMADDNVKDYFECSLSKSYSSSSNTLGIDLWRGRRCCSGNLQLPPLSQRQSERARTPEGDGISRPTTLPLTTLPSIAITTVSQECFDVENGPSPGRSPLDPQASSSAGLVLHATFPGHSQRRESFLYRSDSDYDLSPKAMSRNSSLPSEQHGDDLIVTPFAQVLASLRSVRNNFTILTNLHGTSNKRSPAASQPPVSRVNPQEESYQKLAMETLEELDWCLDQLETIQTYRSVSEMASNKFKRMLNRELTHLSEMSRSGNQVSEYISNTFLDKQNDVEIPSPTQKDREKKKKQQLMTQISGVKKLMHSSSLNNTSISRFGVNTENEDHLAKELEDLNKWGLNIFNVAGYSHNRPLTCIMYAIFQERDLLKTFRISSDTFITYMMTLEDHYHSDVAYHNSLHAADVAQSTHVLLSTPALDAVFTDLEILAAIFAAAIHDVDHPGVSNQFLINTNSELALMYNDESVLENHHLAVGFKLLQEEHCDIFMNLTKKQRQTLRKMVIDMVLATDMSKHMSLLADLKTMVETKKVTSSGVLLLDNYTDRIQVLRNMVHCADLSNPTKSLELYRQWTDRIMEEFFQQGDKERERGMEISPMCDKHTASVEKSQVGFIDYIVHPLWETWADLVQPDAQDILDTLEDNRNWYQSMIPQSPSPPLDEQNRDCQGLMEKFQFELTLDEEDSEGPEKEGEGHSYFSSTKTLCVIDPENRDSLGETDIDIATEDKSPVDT
Cytochrome P450 2D6 (Homo sapiens), sequence (P10635 whole entry, looked up): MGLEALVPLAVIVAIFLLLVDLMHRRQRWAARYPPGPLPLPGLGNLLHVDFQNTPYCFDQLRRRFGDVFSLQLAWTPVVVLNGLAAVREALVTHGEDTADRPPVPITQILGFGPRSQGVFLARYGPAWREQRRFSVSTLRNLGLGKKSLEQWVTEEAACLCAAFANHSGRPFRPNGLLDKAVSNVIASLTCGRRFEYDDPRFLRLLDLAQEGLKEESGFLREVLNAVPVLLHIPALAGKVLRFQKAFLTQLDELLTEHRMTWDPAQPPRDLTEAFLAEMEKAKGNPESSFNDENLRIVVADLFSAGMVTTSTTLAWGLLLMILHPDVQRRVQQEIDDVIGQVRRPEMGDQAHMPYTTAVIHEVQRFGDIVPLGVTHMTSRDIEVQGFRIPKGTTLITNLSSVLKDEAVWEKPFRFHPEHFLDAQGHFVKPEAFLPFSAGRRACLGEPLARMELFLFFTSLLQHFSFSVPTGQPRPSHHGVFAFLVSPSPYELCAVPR
Glucocorticoid receptor (Homo sapiens), sequence (P04150 whole entry, looked up, the tested form may be a part): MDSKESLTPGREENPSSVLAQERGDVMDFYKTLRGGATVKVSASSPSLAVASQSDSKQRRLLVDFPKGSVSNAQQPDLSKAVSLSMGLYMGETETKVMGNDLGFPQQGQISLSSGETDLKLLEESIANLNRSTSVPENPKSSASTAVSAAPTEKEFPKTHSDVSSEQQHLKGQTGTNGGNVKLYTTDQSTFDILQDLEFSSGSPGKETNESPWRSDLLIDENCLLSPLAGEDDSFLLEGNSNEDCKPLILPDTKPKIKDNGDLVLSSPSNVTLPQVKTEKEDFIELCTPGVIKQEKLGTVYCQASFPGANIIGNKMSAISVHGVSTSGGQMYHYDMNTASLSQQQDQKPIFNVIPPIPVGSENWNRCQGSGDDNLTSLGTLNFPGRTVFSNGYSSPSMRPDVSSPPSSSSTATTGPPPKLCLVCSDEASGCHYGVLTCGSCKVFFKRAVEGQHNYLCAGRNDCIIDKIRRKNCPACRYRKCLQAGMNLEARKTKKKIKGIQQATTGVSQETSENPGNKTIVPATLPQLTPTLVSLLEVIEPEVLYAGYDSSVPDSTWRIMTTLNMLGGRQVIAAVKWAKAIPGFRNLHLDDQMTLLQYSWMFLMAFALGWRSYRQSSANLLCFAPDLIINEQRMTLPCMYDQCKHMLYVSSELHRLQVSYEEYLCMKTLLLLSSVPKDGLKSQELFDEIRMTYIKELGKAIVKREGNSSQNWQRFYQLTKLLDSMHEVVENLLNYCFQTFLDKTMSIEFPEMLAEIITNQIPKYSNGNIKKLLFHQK
Cytochrome P450 1A2 (Homo sapiens), sequence (P05177 whole entry, looked up): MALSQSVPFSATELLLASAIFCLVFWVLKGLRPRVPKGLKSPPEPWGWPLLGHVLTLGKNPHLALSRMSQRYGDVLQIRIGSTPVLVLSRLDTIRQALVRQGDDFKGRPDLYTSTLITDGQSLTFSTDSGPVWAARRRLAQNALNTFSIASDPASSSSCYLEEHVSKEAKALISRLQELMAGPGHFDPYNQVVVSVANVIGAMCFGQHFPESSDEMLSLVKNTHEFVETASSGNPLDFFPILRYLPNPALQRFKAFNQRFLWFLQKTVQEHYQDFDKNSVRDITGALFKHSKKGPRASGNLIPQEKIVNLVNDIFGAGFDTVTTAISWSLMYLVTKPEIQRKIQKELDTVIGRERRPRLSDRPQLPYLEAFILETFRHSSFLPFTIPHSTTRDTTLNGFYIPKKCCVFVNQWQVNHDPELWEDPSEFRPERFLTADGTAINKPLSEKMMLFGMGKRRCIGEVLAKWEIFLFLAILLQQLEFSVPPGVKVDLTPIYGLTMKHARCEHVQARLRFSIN
Cytochrome P450 2C19 (Homo sapiens), sequence (P33261 whole entry, looked up): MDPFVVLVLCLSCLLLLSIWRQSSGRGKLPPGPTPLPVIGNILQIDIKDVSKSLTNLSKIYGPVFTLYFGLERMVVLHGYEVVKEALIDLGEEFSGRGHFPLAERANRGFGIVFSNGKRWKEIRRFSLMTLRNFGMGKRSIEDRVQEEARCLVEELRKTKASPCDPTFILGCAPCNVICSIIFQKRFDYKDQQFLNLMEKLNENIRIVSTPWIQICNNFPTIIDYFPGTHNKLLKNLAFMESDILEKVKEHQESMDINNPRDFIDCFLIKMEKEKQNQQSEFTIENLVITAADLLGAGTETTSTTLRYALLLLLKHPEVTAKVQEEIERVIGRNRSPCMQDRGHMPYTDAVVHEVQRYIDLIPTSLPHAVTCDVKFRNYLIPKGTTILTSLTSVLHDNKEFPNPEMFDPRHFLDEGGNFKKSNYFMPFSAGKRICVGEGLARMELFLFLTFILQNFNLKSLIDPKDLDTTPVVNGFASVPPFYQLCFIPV
Cytochrome P450 2C9 (Homo sapiens), sequence (P11712 whole entry, looked up): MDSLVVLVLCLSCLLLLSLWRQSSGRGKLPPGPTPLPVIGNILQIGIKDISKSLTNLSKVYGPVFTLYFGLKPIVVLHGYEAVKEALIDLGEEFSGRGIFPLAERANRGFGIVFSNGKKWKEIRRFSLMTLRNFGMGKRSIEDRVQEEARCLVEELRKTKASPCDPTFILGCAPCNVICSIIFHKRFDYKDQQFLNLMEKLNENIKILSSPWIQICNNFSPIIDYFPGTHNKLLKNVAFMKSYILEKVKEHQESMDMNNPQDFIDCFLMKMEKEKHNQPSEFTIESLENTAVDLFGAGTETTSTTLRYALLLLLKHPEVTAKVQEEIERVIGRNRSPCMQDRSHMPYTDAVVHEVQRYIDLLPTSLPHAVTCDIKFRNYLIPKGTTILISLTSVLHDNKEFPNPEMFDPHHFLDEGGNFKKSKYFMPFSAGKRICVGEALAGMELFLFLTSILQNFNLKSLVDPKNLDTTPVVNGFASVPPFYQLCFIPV
Cytochrome P450 3A4 (Homo sapiens), sequence (P08684 whole entry, looked up): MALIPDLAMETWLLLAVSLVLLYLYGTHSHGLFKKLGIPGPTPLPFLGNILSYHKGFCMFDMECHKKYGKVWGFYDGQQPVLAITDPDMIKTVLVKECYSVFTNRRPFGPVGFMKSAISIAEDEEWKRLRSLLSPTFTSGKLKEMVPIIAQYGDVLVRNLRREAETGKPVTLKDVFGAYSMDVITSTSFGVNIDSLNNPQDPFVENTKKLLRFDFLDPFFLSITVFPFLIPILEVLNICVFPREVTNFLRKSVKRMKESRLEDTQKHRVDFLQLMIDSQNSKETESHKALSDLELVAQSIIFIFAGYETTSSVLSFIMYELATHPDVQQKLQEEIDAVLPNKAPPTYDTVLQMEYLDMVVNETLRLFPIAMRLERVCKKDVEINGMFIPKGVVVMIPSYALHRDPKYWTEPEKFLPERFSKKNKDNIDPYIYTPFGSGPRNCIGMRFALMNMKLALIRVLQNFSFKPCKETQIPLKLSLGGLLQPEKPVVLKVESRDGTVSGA

Consider `COc1cc(C2SCCCCCCCCCCSC(c3ccc(O)c(OC)c3)SCCCCCCCCCCS2)ccc1O` (stereo not drawn), for which the Potency is greater than 11.4 µM in [1] and greater than 46 µM in [6]. The results for the activity change, negative = inhibition in test [2], in [3] and in test [4] were -0.286%, -6.9% [at 2.29 µM] and 19.7%, respectively. In test [5], the activity, negative = inhibition is 9.48%. In addition, the Potency entry in test [7] and in test [8] was “inactive” in each case.

For `CN(C)c1ccc(N=Nc2cccc3ccoc23)cc1`, the Potency in test [1] is greater than 11.4 µM; in test [3], 0.251 µM (active); in test [6], greater than 46 µM; in test [9], greater than 9.22 µM. Further, the activity change, negative = inhibition is 1.15% in test [2] and -18.9% in test [4]. The activity, negative = inhibition in test [5] is 4.35%. The Potency result in test [8] and in test [10] was “inactive” throughout.

`COc1cc(-c2[o+]c3cc(O)cc(O)c3cc2O)cc(O)c1O`: the Potency in test [1] is greater than 11.4 µM. Further, the figures for the activity change, negative = inhibition in test [2], in test [3] and in test [4] were 19.4%, -19.9% [at 2.29 µM] and 20.3%, respectively. Besides, the activity, negative = inhibition in test [5] is 0.423%. Also, the Potency result in test [7] and in test [8] was “inactive” in each case.

For `CC1=NN(c2ccc(S(=O)(=O)O)cc2)C(=O)/C1=C\c1ccc(Cl)cc1`, the Potency in test [1] is greater than 11.4 µM. The results for the activity change, negative = inhibition in test [2], in test [3] and in test [4] were 3.84%, -8.9% [at 2.29 µM] and 7.84%, respectively. Further, the activity, negative = inhibition in [5] is -1.78%. The Potency entry in test [7] and in [8] was “inactive” in each case.

On to `Cc1ccc(C(N)=Nc2ccccc2)cc1`, for which the Potency is greater than 11.4 µM in [1], greater than 46 µM in test [6], greater than 9.22 µM in test [9] and 3.16 µM (active) in test [11]. In addition, the activity change, negative = inhibition was 18.3% in test [2] and -2.23% in [4]. For the same compound, the Potency entry in [3] and in [8] was “inactive” each time. In addition, the activity, negative = inhibition in test [5] is -4.47%.

`Nc1cc2c(nc3c4ccccc4c(N)cc3[n+]2-c2cccc3ccccc23)c2ccccc12` (tested in a mixture with another compound): the Potency is greater than 11.4 µM in test [1]; 1.26 µM (active) in test [3]; greater than 46 µM in test [6]; greater than 9.22 µM in test [9]; 1.58 µM (active) in test [11]. Moreover, the activity change, negative = inhibition is 11.3% in test [2] and 8.58% in test [4]. Also, the activity, negative = inhibition in test [5] is 6.04%. Also, the Potency result in test [8] was “inactive”.

With `Cc1ccc(S(=O)(=O)N[C@H](CN)C(=O)O)cc1`, the Potency in [1] was greater than 11.4 µM; in test [6] it was greater than 46 µM; in test [9] it was greater than 9.22 µM. The activity change, negative = inhibition in test [2] is 10.5%; in test [3], -18.5% [at 2.29 µM]; in test [4], 3.21%. Further, the activity, negative = inhibition in [5] is 8.31%. Besides, the Potency result in test [8] and in [12] was “inactive” each time.

As to `Clc1ccc(CN2CCCN(Cc3ccc(Cl)cc3)C2c2cc3ccccc3c3ccccc23)cc1`, the Potency in [1] is greater than 11.4 µM; in [3] it was 0.794 µM (active); in test [6], greater than 46 µM; in test [11] it was 0.199 µM (active); in test [12], 0.794 µM (active). The activity change, negative = inhibition in [2] was 6.24%; in test [4], -10.5%. Moreover, the activity, negative = inhibition in test [5] was 2.22%. In addition, the Potency entry in [7] and in test [13] was “inactive” each time.
